Tau fluor cs: Counterscreen qHTS for Inhibitors of Tau Fibril Formation, Fluorescence Polarization | tau K18 P301L Alexa594 fluorescence, heparin fibrillization | Potency, µM (doses to about 57.7 µM), for inactives: at the top dose activity change, negative = decrease | 0.93% of 280,000 active; note: potency is the fitted concentration of half-maximal effect; nearly all actives have a fitted effect of over 55% in size
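Human tau K18 P301L (15 uM unlabeled, 0.24 uM Alexa 594-labeled) in 100 mM sodium acetate pH 7 with 20 uM heparin, 6 hr at 37 C. ThT 30 uM added, 1 hr ambient; Alexa 594 FP and total fluorescence read at 555/632 nm.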
Tau fibril FP: qHTS for Inhibitors of Tau Fibril Formation, Fluorescence Polarization | K18 P301L tau heparin fibrillization, Alexa594 FP, 6 h | Potency, µM (top dose mostly 57.7 µM), for the others: at the highest dose activity, negative = inhibition, usual class: inhibitors | 0.39% of 280,000 active; note: potency is the fitted concentration of half-maximal effect; nearly all actives have a fitted effect of over 55% in size
Target sequence (P10636 561-689 P618L limits assumed): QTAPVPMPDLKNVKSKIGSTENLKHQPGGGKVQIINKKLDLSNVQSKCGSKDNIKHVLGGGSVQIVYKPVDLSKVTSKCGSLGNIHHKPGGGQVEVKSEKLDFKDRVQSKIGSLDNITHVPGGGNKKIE
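K18 P301L tau (15 uM unlabeled/0.24 uM Alexa 594-labeled, final) + compound + heparin 20 uM final; 100 mM NaOAc pH 7; 6 hr 37 C; ThT 30 uM final added, 1 hr RT; FP ex 555/em 632 nm.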
FBPA coupling cs: qHTS Assay for Inhibitors of Fructose-1,6-bisphosphate Aldolase from Giardia Lamblia: Coupling assay counterscreen; 0.67% of 290,000 active; coupling enzyme system counterscreen, AmpLite Red fluorescence; activity change, negative = inhibition, % at 58.2 µM, hits read low; in the data active = activity change below about -30%
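Coupling enzymes only (glyceraldehyde-3-phosphate) + compound, at 57.5 uM final, 10 min RT; add substrate/coupling/AmpLite Red mix, 20 min RT; fluorescence ex 525/em 598 nm. Actives flag coupling-system interference.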
Sfp PPTase inh: qHTS Assay for Inhibitors of Bacillus subtilis Sfp phosphopantetheinyl transferase (PPTase); AID 1490, 2009; Biochemical Sfp PPTase activity, qHTS; 3.5% of 310,000 active; Potency, µM, inactives show largest response in the series, negative = inhibition, actives largely listed as inhibitors; 4'-phosphopantetheinyl transferase ffp (Bacillus subtilis), Q9F4F7;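 note: the enzyme is Sfp with the accession as filed and its product quenches rhodamine fluorescence; potency is the fitted concentration of half-maximal effect; 0% = enzyme reaction without inhibitor and -100% = no enzyme wells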
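Reaction rates are the 30-min fluorescence difference (ex 525, em 598 nm) in wells containing 15 nM Sfp, 5 uM rhodamine-CoA and 12.5 uM BHQ-2-YbbR at pH 7.6 with 10 mM MgCl2.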
Tau ThT inhib: qHTS for Inhibitors of Tau Fibril Formation, Thioflavin T Binding; recombinant tau K18 P301L (four-repeat tau fragment), heparin-induced fibrillization, ThT fluorescence; 2.1% of 270,000 active; Potency, µM (series often up to 57.4 µM), inactives show top-dose activity, negative = inhibition, usual class: inhibitors; note: potency is the fitted concentration of half-maximal effect; nearly all actives have a fitted effect of over 55% in size
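Heparin-induced fibrillization of the P301L-mutant K18 repeat-domain fragment of human tau was followed by ThT binding in quantitative high-throughput format.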
* = called active by the depositor; u = inconclusive; x = not tested or not shown; [ ] = another dose, or the depositor's remark. The list is not random: actives were taken first. Their share in the collection is about 5.2%. Unless noted, calls come from the whole dose curve; as a rule, active = well fitted curve in the direction sought with a large enough effect; inconclusive = small, poorly fitted or top-dose-only effect, or another doubt; inactive = no such curve, though single readings can be large; an effect the other way counts as inactive or inconclusive. Unless noted, % is set by controls: 0 for no effect and ±100 for the full control effect.

SMILES	Tau fluor cs	Tau fibril FP	FBPA coupling cs	Sfp PPTase inh	Tau ThT inhib
N#CC1=C(N)C2=CCCC[C@H]2[C@H](c2cccc(F)c2)C1(C#N)C#N	-29.9%	u	-0.9	9.6%	u
OCCN=c1cc(-c2ccccc2)oc2ccc(Cl)cc12	-7.1%	-7.9%	x	89.1µM*	0.4%
Cc1cccc(C)c1NCc1n[nH]c(=S)n1-c1ccccc1	3.8%	-5.7%	-0.8	79.4µM*	10.7%
COc1cc(/C=C2\C(=N)N3N=CSC3=NC2=O)ccc1OS(=O)(=O)c1ccccc1[N+](=O)[O-]	x	x	7.2	-3.9%	x
CCC1CN(C(=O)N2CCC(C(=O)N3CCN(c4ccc(F)cc4)CC3)CC2)c2ccccc2O1 (stereo not drawn)	2.51µM*[quencher]	-1.8%	x	x	9.6%
CCCCC1=CC2=CC(=O)C(C)(OC(=O)CC)C(=O)C2=CN1CCc1c[nH]c2ccccc12 (stereo not drawn)	2.0%[11.6 µM]	2.1%[11.6 µM]	-2.4	14.6%	u
COc1cc(/C=C2\COC/C(=C\c3ccc(O)c(OC)c3)C2=O)ccc1O	u	u	1.4	7.7%	10µM*
CC(C)c1nc(SCC(=O)c2ccc(F)cc2)c2ccccc2n1	-22.4%	u	-1.0	31.6µM*	u
Cc1ccc(N/N=C(\C#N)C(=O)c2ccsc2)cc1	u	9.6%	0.4	-3.0%	14.1µM*
COc1cc(/C=C2/C(=O)ON=C2c2ccccc2)ccc1O	-0.5%	12.6%	0.0	50.1µM*	-2.5%
C/C(CC(=O)Nc1ccc(N(C)C)cc1)=N\NC(=O)Cc1csc(N)n1	-4.4%	-3.5%	-31.6*	u	-4.3%
CNc1ccccc(-c2ccc3ccccc3n2)c1=O	1.0%	3.2%	-13.5	56.2µM*	-13.8%
Cc1sc2ccccc2[n+]1CCC(C)S(=O)(=O)[O-] (stereo not drawn)	-4.8%	-21.0%	-0.1	44.7µM*	u
c1cc2c3c(cccc3c1)C(N1CCOCC1)=N2	-2.2%	9.2%	-51.4*	0.0%	-14.9%
COc1ccc(-c2nc(C(=O)O)cs2)cc1OC	3.9%	2.5%	7.0	-25.0%	6.1%
COC(=O)c1ccc(NC(=O)NC(C)c2c(-n3cccc3)sc(C)c2C)cc1 (stereo not drawn)	u	17.8µM*	x	x	-1.6%
COc1ccc(Nc2ccc(Nc3ccc(OC)cc3)nn2)cc1	-25.5%	5.8%	2.2	18.6%	u
O=c1c(N=Nc2ccc(O)cc2)c(-c2ccccc2)[nH]n1-c1ccc([N+](=O)[O-])cc1	u	-5.8%	0.1	11.1%	u
CCn1c(C(=O)N2CCCC(C(=O)N3CCN(c4ccccc4)CC3)C2)cc2sccc21 (stereo not drawn)	-26.1%	2.5%	x	x	u
CCO/C(C)=C1/SC(=S)NC1=O	-14.4%	-7.8%	5.6	31.6µM*	x
CCc1nn2c(-c3ccccc3OC)ccnc2c1-c1ccc(F)cc1	u	-10.7%	x	x	u
COc1ccc(NC(=O)Cn2c(=O)nc(-c3ccccc3)c3ccccc32)cc1OC	1.3%	3.3%	x	x	-0.6%
CCC(=O)Nc1ccc(N2CCOCC2)c(S(=O)(=O)Nc2ccc(OC)cc2)c1	-0.9%	-1.9%	-1.7	4.9%	1.5%
CCOC(=O)N1CCN(Cc2ccc(O)c3ncccc23)CC1	-23.3%	3.6%	1.9	23.6%	u
Cc1cc2c(C)nc(N/N=C/c3ccc([N+](=O)[O-])cc3)nc2o1	-10.9%	4.4%	-2.7	-12.6%	3.16µM*
O=[N+]([O-])c1ccc(Sc2cccc3cccnc23)c2cccnc12	-29.2%	-16.9%	-33.9*	-25.4%	u
CCOc1ccc(NC(=O)C2CCN(S(=O)(=O)c3c(C)noc3/C=C/c3cccs3)CC2)cc1	u	-8.6%	x	x	-5.3%

Compound activity (PubChem BioAssay)
